# Source: PubChem
# PAFAH1B2 inh: blocks human PAF acetylhydrolase 1b catalytic subunit 2; P68402; inhibition, % at 3.39 µM; AID 492953; recombinant PAFAH1B2, FP-rhodamine activity probe, fluorescence polarization; 340,000 tested, 1.2% active;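 active = inhibition above the mean of all tested compounds plus 3 SD, cut at about 24% in these data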;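 also: 0% = enzyme with DMSO and 100% = wells lacking PAFAH1B2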
# PP5 inh: inhibitors of human protein phosphatase 5 (PP5). P53041. purified PP5c, OMFP substrate fluorescence. inhibition, % at 6.7 µM. 320,000 tested, 0.18% active. AID 1987;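 active = inhibition above the campaign's mean inhibition across all tested compounds plus 3 SD, cut at about 9.5% in these data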;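 also: 0% = DMSO only and 100% = 100 µM cantharidin control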
# PAFAH2 inh: inhibitors of human PAFAH2; recombinant PAFAH2, FP-rhodamine activity probe, fluorescence polarization; Q99487; 340,000 tested, 0.99% active; inhibition, % at 3.39 µM;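 active = inhibition above the mean over all tested compounds plus 3 SD, cut at about 30% in these data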;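 also: inhibitors block probe labeling of enzyme so polarization drops; 0% = enzyme with DMSO and 100% = wells lacking PAFAH2 protein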
# pPAFAH inh: inhibitors of human plasma PAF acetylhydrolase (pPAFAH) | recombinant pPAFAH, FP-rhodamine probe fluorescence polarization | inhibition, % at 3.39 µM | 330,000 tested, 1.5% active | AID 463082;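 active = inhibition above the mean inhibition across the screen plus 3 SD, cut at about 25% in these data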;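 also: inhibitors block binding of the rhodamine activity-based probe so polarization drops; 0% = enzyme with DMSO and 100% = wells lacking pPAFAH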
# PAFAH1B3 inh: inhibitors of human PAFAH1B3. Q15102. recombinant PAFAH1B3, FP-rhodamine probe, fluorescence polarization. inhibition, % at 3.39 µM. 340,000 tested, 0.28% active. AID 492972;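 active = inhibition above the screen-wide average of all tested compounds plus 3 SD, cut at about 25% in these data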;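 also: 0% = enzyme with DMSO only and 100% = wells lacking PAFAH1B3 protein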
# Target sequence (Q15102 whole entry, looked up): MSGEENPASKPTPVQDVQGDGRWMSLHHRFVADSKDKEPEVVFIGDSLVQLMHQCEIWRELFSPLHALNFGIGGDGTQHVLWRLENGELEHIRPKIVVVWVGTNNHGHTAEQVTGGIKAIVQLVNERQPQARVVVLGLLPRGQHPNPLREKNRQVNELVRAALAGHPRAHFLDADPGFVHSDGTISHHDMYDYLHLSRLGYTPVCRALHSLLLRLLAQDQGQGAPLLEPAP
# PP1 counter: counter-screen for PP5 inhibitors: inhibitors of human PP1-alpha | purified PP1alpha, OMFP fluorescence | inhibition, % at 6.7 µM | 320,000 tested, 0.9% active | AID 2235;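 active = inhibition above the mean inhibition of all tested compounds plus 3 SD, computed separately for each screening campaign, cut at about 15% in these data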
# Target sequence (P62136 whole entry, looked up): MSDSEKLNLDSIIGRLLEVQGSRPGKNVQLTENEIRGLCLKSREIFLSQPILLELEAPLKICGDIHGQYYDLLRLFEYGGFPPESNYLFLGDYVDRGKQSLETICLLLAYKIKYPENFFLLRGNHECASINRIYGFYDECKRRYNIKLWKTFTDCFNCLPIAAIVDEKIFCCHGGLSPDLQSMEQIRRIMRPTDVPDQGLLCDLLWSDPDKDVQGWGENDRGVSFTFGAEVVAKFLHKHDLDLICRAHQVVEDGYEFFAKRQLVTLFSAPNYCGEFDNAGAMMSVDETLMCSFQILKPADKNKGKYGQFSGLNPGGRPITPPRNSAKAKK
# pPAFAH FP conf: confirmation of human plasma PAF acetylhydrolase (pPAFAH) inhibitors; shares compounds with pPAFAH inh; recombinant pPAFAH, FP-Rh probe fluorescence polarization; inhibition, % at 3.39 µM; 2,300 tested, 72% active;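 active = mean inhibition of the triplicate above the hit cutoff set for the earlier primary screen, cut at about 25% in these data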;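 also: 0% = enzyme with DMSO and 100% = wells lacking pPAFAH enzyme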
# The depositor's hits bear a star; . = no result shown. An excerpt weighted towards active compounds, which were near 3.4% of everything screened.
SMILES,PAFAH1B2 inh,PP5 inh,PAFAH2 inh,pPAFAH inh,PAFAH1B3 inh,PP1 counter,pPAFAH FP conf
CC(C)(C)c1cc(C(=O)N/N=C/c2ccc(-c3ccccc3[N+](=O)[O-])o2)n[nH]1,5,3,9,58*,5,2,9
O=C(CSc1nc2nn(-c3ccccc3)c(=O)c-2c2n1CCCCC2)c1ccc(O)c(O)c1,9,5,85*,71*,29*,6,86*
CCOc1ccc(OCC)c(NC(=O)CN(C)S(=O)(=O)c2cnc[nH]2)c1,6,0,2,1,2,-1,.
COc1ccc(-c2cn3cccnc3n2)cc1NC(=O)C1CCCC1,3,1,5,1,4,-4,.
Cc1ccc(C)c(CSc2nnc(C)c(=O)[nH]2)c1,6,1,-4,0,6,4,.
Nc1ccc(O)cc1C(=O)OCC(=O)c1ccc(C2CCCCC2)cc1,6,6,12,51*,5,3,26*
Cc1csc(NC(=O)CSc2nnc(Cc3cccn3C)n2-c2ccc(F)cc2)n1,7,-2,1,5,3,-2,.
Cc1nc(-c2ccccc2)sc1C(=O)Nc1ccc(S(N)(=O)=O)cc1,4,4,4,46*,1,-1,-7
Cc1cc(NC(=O)CSc2sc3c(O)cc(=O)[nH]c3c2C#N)ccc1Br,7,-2,-5,52*,9,9,27*
CCC(=Nc1ccc(N)cc1)C1=C(O)C(C(=O)OC)C(C)(C)CC1=O (stereo not drawn),-2,5,9,58*,12,14,1
COc1cc(CNc2ccc(O)cc2)cc(Br)c1OCc1ccccc1F,10,8,7,39*,10,9,8
Cc1ccc(NC(=O)c2nc[nH]c2C(=O)NCCCCCNC(=O)OC(C)(C)C)cc1,-4,7,-10,2,2,4,.
CCCCCCC[C@@H](C/C=C/CCC(=O)N(C)C/C(=C/Cl)C/C(=C\C(=O)N1C[C@H](O)CC1=O)OC)OC,5,.,2,41*,5,.,37*
O=C(O/N=C(\c1ccccc1)c1ccncc1)c1ccccc1Cl,88*,-1,25,45*,9,10,23
CN(Cc1ccccc1)C(=O)Cn1cccc1C(=O)c1ccccc1,-3,4,-5,-4,6,-1,.
Cc1c(/C=C/C(=O)c2ccccc2O)cnn1C,-3,-2,-13,2,-6,1,.
COc1ccc2[nH]c(=O)c(CN(CC3CCCO3)C(=S)Nc3cccc(C)c3)cc2c1 (stereo not drawn),3,1,-7,3,4,0,.
COC(=O)c1ccccc1NC(=O)CCC(=O)N1CCSc2ccccc21,9,2,1,41*,-2,-4,4
O=C(NC(=S)N1CCN(c2ccc([N+](=O)[O-])cc2)CC1)c1ccc(F)cc1,5,1,0,12,8,3,.
Nc1cc(-c2nn[nH]n2)ccc1F,6,3,3,43*,16,0,11
CCCCC(=Nc1ccc(N)cc1)C1=C(O)C(C(=O)OC)C(C)(C)CC1=O (stereo not drawn),10,2,10,38*,14,8,8
CN(C)C(=O)NC(Nc1ccc(Cl)cc1Cl)C(Cl)(Cl)Cl (stereo not drawn),1,1,9,42*,4,-2,4
Cc1cc(OCc2cn(CC(=O)c3ccc(O)cc3)nn2)ccc1[N+](=O)[O-],1,.,2,.,-11,.,.
CCOCCCNC(=O)c1ccccc1NC(=O)C1=C(C)OCCS1,0,-2,6,2,-5,-2,.
NNC(=O)c1cc2ccccc2cc1O,5,2,-4,43*,10,10,1
SMILES,PAFAH1B2 inh,PP5 inh,PAFAH2 inh,pPAFAH inh,PAFAH1B3 inh,PP1 counter,pPAFAH FP conf
CCOC(=O)N1CCN(Cc2nc(N)nc(Nc3ccc(OC)cc3)n2)CC1,-1,2,2,-1,2,2,.
Cc1cc(C)nc(/N=C(\NC(=O)C(C)(C)C)Nc2ccccc2)n1,2,1,-1,0,8,-3,.
CCN(CC(=O)Nc1c(F)cccc1F)C(=O)c1cc(S(=O)(=O)N(C)C)ccc1N1CCCC1,-1,1,4,0,3,-3,.
O=c1cc(CSc2ccc(Cl)cc2)[nH]c2[nH]n(-c3ccccc3)c(=O)c12,45*,0,33*,43*,6,7,27*
CNc1ccc2c3c(cccc13)C(=O)N(C)C2=O,58*,-26,71*,54*,68*,-42,39*
O=c1cc(-c2ccccc2)oc2cc(O)c(O)c(O)c12,3,.,22,56*,17,.,69*
C=C1c2cccc(O)c2C(=O)C2C(=O)[C@]3(O)C(=O)C(C(N)=O)C(=O)[C@@H](N(C)C)[C@@H]3[C@@H](O)[C@H]12 (stereo partly drawn),33*,.,52*,92*,45*,.,9
N#Cc1c(-c2ccccc2)nc(SCC(=O)Nc2ccccc2)[nH]c1=O,7,-2,-2,-2,14,3,.
Cc1cc(C2C(C#N)=C(N)OC3=C2C(=O)CCC3)c(C)s1 (stereo not drawn),5,-1,-30,2,11,4,.
Cc1ccc(NS(=O)(=O)c2ccc(-c3ccc(=O)[nH]n3)o2)cc1,5,1,-3,36*,-3,6,22
COc1ccc(N/N=C(\C#N)C(=N)SCc2ccccc2)cc1,7,.,10,.,4,.,.
CC1=C(C(=O)OCCCBr)C(c2ccc3c(c2)OCO3)NC(=O)N1 (stereo not drawn),-5,1,4,43*,-1,-1,6
Nc1ccc(N2CCN(C(=O)c3ccco3)CC2)cc1,1,0,0,37*,6,15,6
Cc1cc(/C=C2\C(=N)N3N=C(c4ccco4)SC3=NC2=O)c(C)n1Cc1ccccc1,36*,1,16,36*,13,15,70*
COc1ccc(C(=O)CC(=O)C(=O)Nc2ccc([N+](=O)[O-])cc2C)cc1,6,1,-8,48*,15,1,8
C=CCn1c(SC(C)C(=O)Nc2ccc(F)c(F)c2F)nnc1C1CC1 (stereo not drawn),0,2,0,35*,-7,-5,2
Cc1c(C(=O)Nc2ccc(S(N)(=O)=O)cc2)oc2ccc(Cl)cc12,-2,1,-1,-2,3,3,.
COc1ccc(N=C2NC(=O)/C(=C/C=C/c3ccccc3)S2)cc1,1,-3,1,6,-3,-2,.
CCC(C)N(C(=O)COC(=O)c1cc([N+](=O)[O-])ccc1N1CCOCC1)C1CCS(=O)(=O)C1 (stereo not drawn),5,-1,1,40*,2,-2,1
CCC(Sc1nc2sc(C(=O)OC)c(C)c2c(=O)n1N)C(=O)NCC1CCCO1 (stereo not drawn),-5,0,-11,0,2,-3,.
